# Results as given in ChEMBL document CHEMBL1157539, “Thousands of chemical starting points for antimalarial lead identification” (Nature, 2010).
# Experiments:
# Assay type in all cases: functional
# Plasmodium falciparum [1] = experiment: GSK_TCMDC: Inhibition of Plasmodium falciparum 3D7 in whole red blood cells, using parasite LDH activity as an index of growth. Test compounds present at 2uM
# Plasmodium falciparum [2] = experiment: GSK_TCMDC: Inhibition of Plasmodium falciparum Dd2 in whole red blood cells, using parasite LDH activity as an index of growth. Test compounds present at 2uM
# HepG2 = experiment: GSK_TCMDC: Percent inhibition of human HepG2 cell line. Test compounds present at 10uM.
Structure (SMILES),Inhibition (Plasmodium falciparum [1]) [%],Inhibition (Plasmodium falciparum [2]) [%],Inhibition (HepG2) [%]
CNS(=O)(=O)CCNCc1ccc(-c2ccc3ncnc(Nc4ccc(OCc5ccccc5)cc4)c3c2)o1,100,26,19
Cc1ccc(-c2cc(C(=O)Nc3ccc(S(=O)(=O)N4CCCC(C)C4)cc3)[nH]n2)c(O)c1 (stereo not given),100,99,32
CC(C)(C)c1ccc(NC(=O)c2ccc(CN3CCCN(Cc4cccc(Cl)c4)CC3)cc2)cc1.O=C(O)C(F)(F)F,96,7,43
CN1CCN(C(=O)CN2CCC3(CCC2=O)NC(=O)c2ccccc2O3)CC1 (stereo not given),99,98,0
O=C(Nc1ccc2c(c1)CCN2C1CCN(Cc2csc3ccccc23)C1)c1ccco1 (stereo not given),95,95,0
O=C(Nc1ccc2c(c1)CCC2)c1cnc(N2CCN(c3ccncc3)CC2)c(Cl)c1.O=C(O)C(F)(F)F,100,48,33
CCN(CC)CCN(Cc1ccc(-c2ccc(C(F)(F)F)cc2)cc1)C(=O)Cn1c(CCc2cccc(F)c2F)c(C)c(=O)c2ccccc21.O=C(O)C(O)C(O)C(=O)O,87,52,61
O=C(/C=C/c1ccc(Cl)c(Cl)c1)NCCCCCN1CCC(C(=O)Nc2ccc3c(c2)OCO3)CC1,92,0,18
CCNC(=O)Nc1cccc(-c2ccc(-c3nc4cccc(C)c4[nH]3)s2)c1,96,20,32
Cc1c(C(=O)N2CCCC(C(F)(F)F)C2)sc2cccc(F)c12 (stereo not given),99,89,0
O=C(NC1CCN(CC2(c3ccccc3F)CCCC2)CC1)c1cc[nH]n1,93,91,0
COc1ccc(CNCc2ccc(-c3ccc(-c4nc5cccc(C)c5[nH]4)cc3)cc2)cc1.O=C(O)C(F)(F)F,100,97,53
Cc1ccc(C(C)C)c(Oc2cnc(NC(CO)c3ccccc3)nc2N)c1 (stereo not given),95,0,27
CCOC(=O)C1=C(C)N=c2sc(=Cc3cc(Cl)ccc3O)c(=O)n2C1c1ccc(OC)cc1 (stereo not given),99,65,0
COc1cc(C(=O)N2CCOC(CCN3CCC(c4ccc(Cl)cc4)CC3)(c3ccc(Cl)c(Cl)c3)C2)cc(OC)c1OC (stereo not given),91,80,44
Cc1nc2nc(N)nc(N)c2c(C)c1Cc1cccc(C(F)(F)F)c1.Cl,89,23,65
Cc1cccc2nc(-c3ccc(-c4cccc(NC(=O)Nc5ccsc5)c4)s3)[nH]c12,100,29,30
CCCCCCNC(=O)C1Cc2c([nH]c3cc(Cl)ccc23)C2(CCN(Cc3ccccc3)CC2)N1 (stereo not given),90,56,21
N#Cc1cccc(NC(=O)c2ccc(S(=O)(=O)NCC3CCCN3CC3CCCCC3)cc2)c1.O=C(O)C(F)(F)F (stereo not given),88,18,25
COC(=O)c1cccc(CNCc2cccc(-c3ccc(-c4nc5ccccc5[nH]4)cc3)c2)c1.O=C(O)C(F)(F)F,99,51,0

Structure (SMILES),Inhibition (Plasmodium falciparum [1]) [%],Inhibition (Plasmodium falciparum [2]) [%],Inhibition (HepG2) [%]
Cn1cnc2c(Nc3ccncc3)nc(-c3ccc(OC(F)(F)F)cc3)nc21.O=C(O)C(F)(F)F,100,65,28
COc1ccc2ncc(F)c(CCN3C4CCC3CC(NCc3ccc5c(c3)OCCO5)C4)c2n1.Cl (stereo not given),100,35,27
O=C(NCc1cccnc1)C(c1cc2ccccc2o1)N1CCN(C(c2ccccc2)c2ccccc2)CC1 (stereo not given),95,81,12
Cc1cc(F)ccc1[C@H]1C[C@H](N2CCOCC2)CCN1C(=O)N(C)[C@@H](C)c1cc(C(F)(F)F)cc(C(F)(F)F)c1.Cl,100,99,4
COc1ccc(NC(=O)Nc2ccc(-c3ccccc3)cc2)cc1Cn1nc(Cl)c(N2CCCNCC2)cc1=O.O=C(O)C(F)(F)F,100,84,18
CCOc1ccc(/C=C/C(=O)Nc2cccc3c2CCN(C)C3)cc1.Cl,92,3,0
Cc1noc(-c2ccc(NC[C@@H](C)NC[C@H](O)c3cccc(Cl)c3)cc2)n1,97,84,11
COc1ccccc1CCNc1nc(C)cc(NCCC(=O)NCCOc2ccccc2)n1.O=C(O)C(F)(F)F,85,14,11
Cc1c(CN2CCC(N3CCC(C(=O)NC4CC4)CC3)CC2)[nH]c2c(Cl)cccc12,92,3,22
Cl.N=c1n(Cc2ccc(Cl)cc2)c2ccccc2n1CC(O)c1ccc(Cl)c(Cl)c1 (stereo not given),98,99,58
CO/C(=C\C=C\c1cc2cc(Cl)c(Cl)cc2[nH]1)C(=O)NC1CC2CCC(C1)N2C.Cl (stereo not given),88,23,46
Nc1nccc2ccc(-c3ccsc3)cc12.O=C(O)C(F)(F)F,100,89,38
CN(CCCN(C)c1cc(NC(=O)c2ccc(F)cc2)ccn1)Cc1cccc(F)c1.O=C(O)C(F)(F)F,83,60,0
COc1cc(NC(=O)c2sc(-c3ccc(Cl)cc3)cc2NC(=O)c2ccncc2)ccc1OCCN1CCCC1,100,100,100
CC1(C)N=C(NC(=O)Nc2ccc([N+](=O)[O-])cc2)N=C(N)N1OCc1cccc2ccccc12,97,21,35
CCc1cc(N2CCN(c3ccccc3F)CC2)nc(SCc2ccc(C(=O)NC3CC3)o2)n1,90,94,9
Cc1cc(Nc2c(C(N)=O)cnc3cc(-c4ccoc4)ccc23)ccc1N1CCN(C)CC1.Cl,100,100,7
O=C(Nc1ccc(Cl)cc1)Nc1cccc(-c2cccc(-c3nc4cc(C(F)(F)F)ccc4[nH]3)c2)c1,99,97,87
COc1ccc(Nc2nc(NCc3cccnc3)cc(-c3ccc(OC)cc3)n2)cc1,89,16,0
CC(O)c1cccc(-c2ccc(Nc3ccnc4cc(-c5nccs5)ccc34)cc2)c1.Cl (stereo not given),91,69,31

Structure (SMILES),Inhibition (Plasmodium falciparum [1]) [%],Inhibition (Plasmodium falciparum [2]) [%],Inhibition (HepG2) [%]
COc1ccccc1C1CCN(C2CCC(NC(=O)/C=C/c3cc(C(F)(F)F)cc(C(F)(F)F)c3)CC2)CC1 (stereo not given),92,21,31
Cc1cccc(CN2CCCC3(CCN(Cc4ccccc4O)C3)C2)c1 (stereo not given),99,76,14
Cc1nc(O)c2c(ccc3ccc(CNc4ccc(C(=O)N[C@@H](CCC(=O)O)C(=O)O)cc4)cc32)n1,89,95,32
COc1cccc(CNC(=O)[C@@H]2CN(C(=O)c3ccccc3)CCN2)c1.O=C(O)C(F)(F)F,92,0,4
CN(c1ccccc1)S(=O)(=O)c1cccc(NC(=O)c2ccc(-n3ccnc3)c([N+](=O)[O-])c2)c1,83,0,19
Cc1nc2nc(N)nc(N)c2c(C)c1Cc1cccs1.Cl,95,2,66
CCc1nc(N)nc(N)c1-c1cccc(Cl)c1,94,1,60
CCCN1CCN(CCCNC(=O)c2cc3c(-c4ccc(Cl)cc4)nn(C)c3s2)CC1,88,20,46
COc1ccc(-c2cccc(NC(=O)c3cccc(C#N)c3)c2)cc1CN1CCNCC1.O=C(O)C(F)(F)F,100,15,27
O=C(O)C(F)(F)F.O=S(=O)(NCCN1CCCC1)c1cccc(-c2ccc(CNCc3ccsc3)cc2)c1,100,31,33
Cc1cccc2nc(-c3ccc(-c4ccc(CN5CCN(CCN6CCOCC6)CC5)cc4)cc3)[nH]c12.O=C(O)C(F)(F)F,98,74,49
CC(C)COc1ccc(Cl)cc1Cc1ccc(-c2nc3ccc(Br)cc3[nH]2)o1.Cl,80,75,19
COc1cc(-n2c(CN3CCCC3)nc3cc(-c4ccc(Cl)cc4)sc3c2=O)ccc1OCCN1CCCC1.O=C(O)C(F)(F)F,94,90,66
Cl.N=C(N)c1cccc(OCCCOc2cccc(NC(=O)Nc3ccc([N+](=O)[O-])cc3)c2)c1,98,22,16
CN(C)CCCNc1ccnc2cc(Cl)ccc12,100,100,10
Cn1cncc1CCN(Cc1ccc(-c2ccc(C(F)(F)F)cc2)cc1)C(=O)Cn1c(CCc2cccc(F)c2F)cc(=O)c2cccnc21,100,97,44
O=C(Nc1ccc(OC2CCN(Cc3ccccc3)C2)c(Cl)c1)c1cccs1.O=C(O)C(F)(F)F (stereo not given),97,96,13
COc1cc2c(cc1OC)CN(c1cc(N)c3cc(OC)c(OC)cc3n1)CC2.CS(=O)(=O)O,100,99,23
CN(C)CCCOc1c(C(C)(C)C)cc(-c2cc(C(C)(C)C)c(OCCCN(C)C)c(C(C)(C)C)c2)cc1C(C)(C)C,100,99,25
O=C(O)C(F)(F)F.O=S(=O)(NCCN1CCCC1)c1cccc(-c2cccc(CNCc3ccc(F)cc3)c2)c1,99,73,41
